An excerpt weighted towards active compounds, which were near 2.7% of everything screened.
HIF-2a block – blocks HIF-2a reporter activity; inhibition, % at 18.8 µM; actives 0.72% (n = 360,000); 786-0 RCC cells HIF-2a reporter, luciferase luminescence, overnight; AID 624352;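 active = inhibition of the luminescence signal of 40% or more relative to plate controls, in a single-dose primary screen at 18.75 µM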
Peg3 promoter – inhibitors of Peg3 promoter; HeLa PEG-Prom luciferase reporter, luminescence, overnight; inhibition, % at 20 µM; actives 1.7% (n = 360,000);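 active = inhibition of at least 50% at 20 µM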
KKLEB tox – reduces viability of KKLEB cystic fibrosis airway cells. activity change (cytotoxicity), % at 5 µM. actives 0.36% (n = 360,000). KKLEB CF airway cells viability, ATPlite luminescence, overnight; hits give low values; cells stimulated with P. aeruginosa culture filtrate. AID 602141;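 active = corrected activity change at or below -50% at 5 µM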
TRPM1 prom inh – inhibitors of MITF-driven TRPM1 promoter in melanoma cells; actives 0.83% (n = 330,000); SK-MEL-5 TRPM1 promoter luciferase, 24 h; inhibition, % at 12.5 µM;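 active = mean inhibition across replicates of 60% or more, whatever share of single replicates reaches that level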
CF NFkB block – blocks PAF-induced NF-kB reporter in cystic fibrosis cells. AID 588850. inhibition, % at 5 µM. KKLEB NF-kB-GFP reporter, GFP fluorescence overnight. actives 0.86% (n = 360,000);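 active = at least 50% inhibition at 5 µM, scaled per plate between neutral and stimulator controls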;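 also: PAF is a Pseudomonas aeruginosa culture filtrate used as stimulus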
Shn3 3UTR inh – Schnurri-3 reporter inhibition in Clone20 osteoblasts | Clone20 osteoblast Shn3 3'UTR firefly luciferase, 24 h | inhibition, % at 12.5 µM | actives 0.52% (n = 360,000) | AID 588674;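 active = mean inhibition of at least 75% with every replicate also reaching 75%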
CF NFkB conf – confirmation of cystic fibrosis induced NF-kB inhibitors; shares compounds with CF NFkB block; inhibition, % at 5 µM; actives 64% (n = 1,300); KKLEB CF airway cells, PAF-induced NF-kB-GFP fluorescence, overnight; in the data active = inhibition above about 40%;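 also: stimulus PAF is a Pseudomonas aeruginosa filtrate and not platelet activating factor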
Mdm2 MdmX conf – confirmation of inhibitors of human Mdm2/MdmX interaction, set 2 | shares compounds with HIF-2a block | actives 99% (n = 740) | SaOS-2 split-luciferase Mdm2/MdmX complementation, luminescence | inhibition, % at 8 µM;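 active = mean inhibition of the luminescence signal across two replicates at or above 26 percent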
Target sequence (O15151 whole entry, looked up): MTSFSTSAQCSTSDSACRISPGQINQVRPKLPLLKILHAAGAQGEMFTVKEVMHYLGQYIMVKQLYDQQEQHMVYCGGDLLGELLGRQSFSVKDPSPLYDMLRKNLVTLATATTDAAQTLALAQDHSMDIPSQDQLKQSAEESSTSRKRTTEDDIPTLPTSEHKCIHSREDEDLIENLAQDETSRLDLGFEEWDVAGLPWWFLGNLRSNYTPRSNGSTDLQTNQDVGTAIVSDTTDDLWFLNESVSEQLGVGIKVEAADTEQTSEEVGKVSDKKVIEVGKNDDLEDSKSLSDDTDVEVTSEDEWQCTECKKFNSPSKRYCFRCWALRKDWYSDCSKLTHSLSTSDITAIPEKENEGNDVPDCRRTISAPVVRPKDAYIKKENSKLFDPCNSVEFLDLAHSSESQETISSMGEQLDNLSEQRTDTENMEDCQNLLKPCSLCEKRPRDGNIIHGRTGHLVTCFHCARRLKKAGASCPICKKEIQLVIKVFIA
Target sequence (Q00987 whole entry, looked up): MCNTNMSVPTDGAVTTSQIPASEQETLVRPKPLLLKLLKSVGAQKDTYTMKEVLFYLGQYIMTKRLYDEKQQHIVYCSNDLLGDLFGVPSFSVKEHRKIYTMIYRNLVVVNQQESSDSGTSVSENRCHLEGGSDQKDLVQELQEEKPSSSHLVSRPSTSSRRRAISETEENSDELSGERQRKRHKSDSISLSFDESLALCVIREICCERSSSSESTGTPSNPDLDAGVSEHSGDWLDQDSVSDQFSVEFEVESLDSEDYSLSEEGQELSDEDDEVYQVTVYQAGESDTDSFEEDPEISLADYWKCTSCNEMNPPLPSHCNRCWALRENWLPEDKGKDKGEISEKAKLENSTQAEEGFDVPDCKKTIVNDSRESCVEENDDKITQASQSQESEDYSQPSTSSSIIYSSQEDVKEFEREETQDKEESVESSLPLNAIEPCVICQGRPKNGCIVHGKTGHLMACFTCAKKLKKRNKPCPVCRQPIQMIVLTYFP
HIF-2a inh conf – confirmation of HIF-2a inhibitors. inhibition, % at 18.8 µM. actives 56% (n = 1,800). 786-0 RCC cells, HIF-2a luciferase reporter luminescence, overnight. shares compounds with HIF-2a block;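 active = mean inhibition across four replicates of at least 40 percent at the single tested concentration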
HIF-1a cs – HIF-1a inhibition counter-screen for HIF-2a hits. shares compounds with HIF-2a block. MiaPaCa-2 HIF-1a luciferase reporter, desferoxamine, overnight. inhibition, % at 18.8 µM. actives 72% (n = 1,800). AID 651589;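 active = mean inhibition of the reporter signal across four replicates at the single tested dose of 50% or more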
Each line names hits and unclear results; the compound was inactive in the other large screens (follow-up assays come after a bar, where shown).

CC1CN(S(=O)(=O)c2ccc(C(=O)OCc3ccc(C#N)cc3)cc2)CC(C)O1 (centres undefined)	none
CCOc1cc(/C=C2\C(=O)ON=C2c2ccccc2)ccc1OC	none
CN(C)c1ccc2cc(S(=O)(=O)O)cc(O)c2c1	none
CCOc1cc(/C=C2\COc3ccccc3C2=O)cc(Br)c1OCC(=O)N(C)C	HIF-2a block 91, Peg3 promoter 105, TRPM1 prom inh 89, CF NFkB block 98 | CF NFkB conf inactive | HIF-2a inh conf 60 | HIF-1a cs 105
O=C(O)CSc1nnc(-c2ccc3c(c2)OCO3)o1	none
CC(C)C[C@@H]1NC(=O)[C@H](Cc2ccccc2)N(C)C(=O)[C@H](C)NC(=O)c2ccccc2NC(=O)[C@H](Cc2ccc(O)cc2)N(C)C1=O	Peg3 promoter 52, CF NFkB block 82 | CF NFkB conf 94
CC(C)CCNC(=O)c1ccc2c(SCC(=O)O)c3c(nc2c1)CCCC3	none
CCC(=O)Nc1cc(ON=C(C)C)cc([N+](=O)[O-])c1	none
Cc1ccc(NC(=O)Cn2ncc(Cl)c(Cl)c2=O)cc1S(=O)(=O)N1CCCCC1	HIF-2a block 94, Peg3 promoter 107, TRPM1 prom inh 97, CF NFkB block 86 | CF NFkB conf inactive | Mdm2 MdmX conf 103 | HIF-2a inh conf 57 | HIF-1a cs 103
Cc1cc(C)cc(N(CC(=O)Nc2ccc(Br)cc2)S(=O)(=O)c2c(C)[nH]c(=O)[nH]c2=O)c1	none
NC(=O)c1cccc(Nc2nc(C(N)CCc3ccccc3)cs2)n1 (centres undefined)	none (no result: TRPM1 prom inh)
O=C(Nc1c(Cl)ccc2nsnc12)c1ccc([N+](=O)[O-])o1	HIF-2a block 60, Peg3 promoter 90, TRPM1 prom inh 89, CF NFkB block 87 | CF NFkB conf inactive | HIF-2a inh conf inactive | HIF-1a cs 100
COc1ccc(Cl)cc1N1C(=O)/C(=C/c2sccc2C)N=C1SCC(=O)NC1CC1	none (no result: TRPM1 prom inh)
CCOC(=O)CS(=O)(=O)c1nc(-c2ccccc2)cc(C(F)(F)F)n1	HIF-2a block 89, Peg3 promoter 105, TRPM1 prom inh 102, CF NFkB block 79, Shn3 3UTR inh 97 | CF NFkB conf 60 | HIF-2a inh conf 82 | HIF-1a cs 65
Cc1nn(CC(=O)OCC(=O)c2ccc(OC(F)F)cc2)c(C)c1[N+](=O)[O-]	none
COc1cc(/C=C/C(=O)c2ccc([N+](=O)[O-])o2)ccc1O	HIF-2a block 97, Peg3 promoter 101, TRPM1 prom inh 85, CF NFkB block 83, Shn3 3UTR inh 97 | CF NFkB conf inactive | HIF-2a inh conf 79 | HIF-1a cs 105
Cc1cccc(NS(=O)(=O)c2ccc(-c3cnc(C4CC4)o3)cc2)c1C	HIF-2a block 42, CF NFkB block 52 | CF NFkB conf 87 | HIF-2a inh conf inactive | HIF-1a cs 67
c1ccc(COc2cccc(CN3CCc4ccccc4C3)c2)cc1	none
Cc1c(-c2ccccc2)oc2c(C(=O)N3CCN(c4ccc([N+](=O)[O-])cc4)CC3)cccc2c1=O	CF NFkB block 82 | CF NFkB conf 82 | Mdm2 MdmX conf 87
Cc1cc(C)cc(NS(=O)(=O)c2ccc(-c3cnc(C4CC4)o3)cc2)c1	HIF-2a block 40, CF NFkB block 64 | CF NFkB conf 82 | HIF-2a inh conf inactive | HIF-1a cs 60
COc1ccc(CCNC(=O)C(C(=O)c2ccc(F)cc2)n2ccccc2=O)cc1OC (centres undefined)	none
COc1ccc(C(=O)N/C(=C\c2cn(C)c3ccccc23)C(=O)N2CCN(C)CC2)cc1OC	none
Cc1cc2oc(C(=O)Nc3cccnc3)c(C)c2cc1C	none
O=C(Cn1ncc(Cl)c(Cl)c1=O)NC1CCCCC1	HIF-2a block 86, Peg3 promoter 100, TRPM1 prom inh 96, CF NFkB block 68 | CF NFkB conf inactive | Mdm2 MdmX conf 103 | HIF-2a inh conf inactive | HIF-1a cs 102
O=C(CCl)N(Cc1cc(=O)[nH]c2ccccc12)c1ccccc1	HIF-2a block 47, Peg3 promoter 85, TRPM1 prom inh 69, CF NFkB block 69 | CF NFkB conf 74 | Mdm2 MdmX conf 101 | HIF-2a inh conf 70 | HIF-1a cs 104
C=C(C)[C@@H]1C2=CC(C(=O)OC)=C(C[C@H](C(=C)C)[C@H]3O[C@H]3C3=C[C@H]1OC3=O)O2	HIF-2a block 88, Peg3 promoter 103, CF NFkB block 69, Shn3 3UTR inh 98 (no result: TRPM1 prom inh) | CF NFkB conf inactive | HIF-2a inh conf 89 | HIF-1a cs 106
O=C1Cc2cc(S(=O)(=O)Nc3ccccc3Cl)cc3c2N1CCC3	none
Cc1ccc(NC(=O)CN(C)C(=O)Cn2ncc(Cl)c(Cl)c2=O)cc1	HIF-2a block 97, Peg3 promoter 102, TRPM1 prom inh 90, CF NFkB block 68 | CF NFkB conf inactive | HIF-2a inh conf 100 | HIF-1a cs 106
C#CCN(C[C@@H]1[C@@H](OC(=O)NC2CCCC2)[C@@H](OC(=O)NC2CCCC2)Cn2c(=O)ccc(=O)n21)S(=O)(=O)c1ccc(C)cc1	HIF-2a block 97, Peg3 promoter 96, CF NFkB block 64, Shn3 3UTR inh 94 (no result: TRPM1 prom inh) | CF NFkB conf inactive | HIF-2a inh conf 99 | HIF-1a cs 108
CC(C)CN=C(NS(=O)(=O)c1ccccc1)C(Cl)(Cl)Cl	HIF-2a block 92, Peg3 promoter 99, TRPM1 prom inh 86, CF NFkB block 88 | CF NFkB conf 93 | HIF-2a inh conf 93 | HIF-1a cs 105
CCOC(=O)C(=Cc1ccc(OCc2ccc([N+](=O)[O-])cc2)c(OC)c1)C(=O)OCC	HIF-2a block 93, Peg3 promoter 58, CF NFkB block 54 | CF NFkB conf inactive | HIF-2a inh conf 98 | HIF-1a cs 108
CN(CC(=O)Nc1ccc(Cl)c(Cl)c1)C(=O)C1CCC1	none

Source: PubChem (several laboratories)
